# Molecular target: RUNX1 (UniProt Q01196)
# Assay: RUNX1 binding intensity (PBM fluorescence), RUNX1 alone (arbitrary fluorescence units); higher = stronger binding
# Settings: RUNX1 concentration 2 nM; ETS1 concentration 0 nM
# Description: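 Cooperative gcPBM on 36-bp genomic probes with neighbouring ETS1 and RUNX1 sites. Recombinant human RUNX1 (2 nM) was incubated alone or with ETS1 (25 nM) and detected with anti-RUNX1 antibody plus Alexa488 secondary. Values are medians over 4 replicate spots; the RUNX1+ETS1 data were normalised to the RUNX1-only data. The probes sit in constant array flanks that are not printed.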
# 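Note: Full-length recombinant human RUNX1 bound to double-stranded 36-bp genomic probes on a high-density microarray, scored as Alexa488 fluorescence per spot via anti-RUNX1 antibody, median of four replicate spots.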
# Sequence of RUNX1 (Q01196 whole entry): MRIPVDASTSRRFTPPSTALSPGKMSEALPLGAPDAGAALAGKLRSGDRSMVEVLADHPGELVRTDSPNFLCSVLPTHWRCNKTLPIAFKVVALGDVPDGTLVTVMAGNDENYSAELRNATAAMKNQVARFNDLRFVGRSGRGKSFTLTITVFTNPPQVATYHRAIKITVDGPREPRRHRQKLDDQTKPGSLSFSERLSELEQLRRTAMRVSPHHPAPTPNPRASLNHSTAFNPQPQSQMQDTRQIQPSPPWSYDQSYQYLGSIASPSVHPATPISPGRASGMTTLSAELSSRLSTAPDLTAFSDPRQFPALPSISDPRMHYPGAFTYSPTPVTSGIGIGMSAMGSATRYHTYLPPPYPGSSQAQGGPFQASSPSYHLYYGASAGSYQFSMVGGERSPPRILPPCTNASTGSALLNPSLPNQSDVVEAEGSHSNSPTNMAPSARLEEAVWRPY
row,Sequence,RUNX1 binding intensity
1,GGCTGCAGGAAGTGGGAAGGTGTGGCTTTGAGTCTC,755
2,CTGGGCGTGGGCTTCCTGCGGCTGAGTGGCAGCTTC,740
3,GTGTGCGTGAGAAGAGGAAGTGGTTAGGAAGACACA,801
4,GCACTACATTTCCCAGCTTTCCTCGCGGTAAAGAGA,1270
5,AGGCCGCCTACAGGATGTTGGAAACCACAGGGCCCG,765
6,CATCAAGTATTTCCTCACGCAAGCAACCGCATCCAT,1180
7,CTAAACCGGAAGCCGCCCCTCTGACCGCTCTAAAAC,1070
8,GTTTAACAGGAAACCCTGCAGACCACAGGTTCTGTC,807
9,AAAACAAGGACTTCCGCCTCCCTGCGGTCCCTCCCC,894
10,GAGCAAACGGAGGCAGGAAGTGGTTATGTAACTTCA,810
11,CAGCTTTCCGGCCTGCAGCACAGGCAATGTGGTTTT,1020
12,GGGGAAAGGAAGAGGAAACCGCGAGTGCAAAGGCCC,1140
13,GAGGCGTTTCCGCCTCCTTTTCGCGGTTGCCTTCTC,1060
14,AGCTTGACGAAGGCTTCCTGTGGTTTGGGTTGATGT,824
15,TTTATCATGAATGCAGGATGTGGGCAGACTCACAGC,691
16,CCAAGCACTTCCTGCTGTTAGCTTTGTGGGCTGAGT,860
17,GGTCCGGATGTATAAAGCGCGGCCCCCTGCGGGGAG,732
18,TCGCCCACTTCCCCACCTCTCAAAAGACCACAGGCA,1560
19,ATGGCGAAGCAGGATGCCCTCAACCCACATACGGCA,1010
20,ACCTGTGTTCTGGCAGGATGTGGTTGACCTCAGCAG,755

row,Sequence,RUNX1 binding intensity
1,GTGAACTTCCTCCCCCACTGCCTATTTTTACCGCAG,1820
2,AAAGTTGTATAGTGAGGATGTGGTCAAGAACTCACC,1010
3,AGCGGCTGCACAGGAAGTTGGTTTTCACAAAGGCAA,658
4,TGCTGCAGCGGCGCTTCCTGGTGGTCAGGGCGCCAT,707
5,CCCCTCAGCTTCCGGGTGCTGCGGCCGCGGCCGAGA,827
6,GATATGGCAGGAAGTAGGGCCTGGAAACCGCACGGC,954
7,GGACACAGGCTTCCGCGTTACCGACACCGCGTGGGG,837
8,TCCGGAAGTGGCACTGATGGGCGCCTGCGGCGGGGG,758
9,TTTGCTGCAGAAGGATGTGGTTTATTCAGGTTTGAC,932
10,CAAGAGCCGGAAGTCCCTTGTGCCGCAGTCCTTCCC,800
11,AAATATAGTGCTAAAGGAAGTGGTTTTCATGCAACT,670
12,GACAAAACACAGAAAGGAAGTGGTCAACTATTGCAC,835
13,AAGAAAAAGGGAGGATGTGGTTTAGCAAAAGCACTG,920
14,TGTGTAAGAGGAAACACCAAAACCACAAATATGAAA,2080
15,TCTAAATCACTTCCTGTTACAGAAACCACAGGCCTG,1220
16,CCCCTGCCCCTTCCTGGAAGGCTGCGGTGTAACACC,978
17,TGCTCAGAAGGGCATCCGGTTGCGGAGAAGGTACAC,653
18,CTCTGAGCAGGAAGTGACAAAACCACGCAGGGCAGG,798
19,GAGGCGACCCACATCCGCTGTGCGGGGGCAACTGCA,729
20,CTTCGACCCCGGAAGCGCTAACCACCCCGGGGGCCG,797
